PubChem BioAssay (Tox21)
Values joined by “and” are separate entries in the source; they are usually repeats but may differ in a detail not shown here. Identical values can stand only once. Inconclusive results are not listed. A call without a number means that no potency is given here. A number with no mark means an inactive call. Active and inactive are the calls of the source. Calls follow the shape of the dose curve; as a rule, active = well fitted cell-killing curve with a large enough effect in the repeat runs; inconclusive = weak or mixed curves, or effect the other way; inactive = flat fitted curve, though single readings scatter.

How the values were obtained:
[1] = cAMP Responsive Elements (CRE) small molecule antagonists, cell-based qHTS assay: qHTS cell viability counter screen (AID 2060913); also: nearly all actives have a fitted effect of over 40% in size
Summary of the method: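 CRE-bla HEK293T cells were seeded in assay medium with 10% dialyzed FBS, incubated 18 hrs at 37 C, then exposed to compounds plus 0.25 uM final NKH477 for 3 hrs. Viability was read by CellTiter-Glo luminescence after 30 min, in the same wells.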

[2] = cAMP Responsive Elements (CRE) small molecule agonists, cell-based qHTS assay: qHTS cell viability counter screen (AID 2060914);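 also: viability read after 3 h of compound exposure; nearly all actives have a fitted effect of over 50% in size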
Summary of the method: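 Cells are seeded and incubated 18 h, treated with compounds in DMSO for 3 h, read for the bla reporter, then given CellTiter-Glo; luminescence is measured after 30 min at room temperature.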
Potency is read from the fitted curve at half-maximal effect.

SMILES | Potency [1] | Potency [2] | viability change, negative = cytotoxic [1] | activity change, negative = cytotoxicity [2]
CCCC(C)(COC(N)=O)COC(N)=O | inactive | inactive |  | 
O=C1OC(c2ccc(O)c(S(=O)(=O)O)c2)(c2ccc(O)c(S(=O)(=O)O)c2)c2c(Br)c(Br)c(Br)c(Br)c21 | inactive | inactive |  | 
CC1(C)CON(Cc2ccccc2Cl)C1=O | inactive | inactive |  | 
c1ccc(-c2ccccc2)cc1 | inactive | inactive |  | 
Cc1ccccc1N | inactive | inactive |  | 
CCCCCCCCCCCCBr | inactive | inactive |  | 
ClC1=C(Cl)C2(Cl)C3C(Cl)C(Cl)CC3C1(Cl)C2(Cl)Cl (centres undefined) | 60.9 µM (active) | 54.5 µM (active) |  | 
CC(C)NC(C)C | inactive | inactive |  | 
C=C(C)C#N | inactive | inactive |  | 
Cc1ccc(CCl)cc1 | inactive | inactive |  | 
Nc1ccc(Cc2ccc(N)cc2)cc1 | inactive | inactive |  | 
CC(Cl)(Cl)Cl | inactive | inactive |  | 
CC(c1ccc(O)cc1)c1ccc(O)cc1 | inactive | inactive |  | 
Oc1cccc(-c2ccccc2)c1 | inactive | inactive |  | 
Cc1c([N+](=O)[O-])cc2c(c1[N+](=O)[O-])C(C)(C)CC2(C)C | inactive | inactive |  | 
CC(C)(CCl)C(=O)Cl | inactive | inactive |  | 
c1ccc2c(c1)-c1cccc3cccc-2c13 | inactive | inactive |  | 
CC(C)=C[C@@H]1[C@@H](C(=O)OCc2coc(Cc3ccccc3)c2)C1(C)C | inactive | inactive |  | 
Nc1ccc(Cl)cc1C(=O)c1ccccc1 | inactive | inactive |  | 
Clc1ccccc1-c1ccccc1Cl | inactive | inactive |  | 
C[CH2][Hg][N]1C(=O)C2C(C1=O)C1(Cl)C(Cl)=C(Cl)C2(Cl)C1(Cl)Cl (centres undefined) |  |  | -25.3% [at 18.9 µM] | 14.8% [at 18.9 µM]
CCOC(=O)Cc1ccccc1 | inactive | inactive |  | 
ClC1=C(Cl)C2(Cl)C3C(Cl)C=CC3C1(Cl)C2(Cl)Cl (centres undefined) | inactive | inactive |  | 
CCN(CC)C(=O)SCc1ccc(Cl)cc1 | inactive | inactive |  | 

SMILES | Potency [1] | Potency [2] | viability change, negative = cytotoxic [1] | activity change, negative = cytotoxicity [2]
Oc1cc(Cl)ccc1Cl | inactive | inactive |  | 
C=CC(=O)OCC(CC)CCCC (centres undefined) | inactive | inactive |  | 
O=CNC(N1CCN(C(NC=O)C(Cl)(Cl)Cl)CC1)C(Cl)(Cl)Cl (centres undefined) | inactive | inactive |  | 
CCNC(=O)NC(=O)/C(C#N)=N/OC | inactive | inactive |  | 
CC(C)Oc1cc(-n2nc(C(C)(C)C)oc2=O)c(Cl)cc1Cl | inactive | inactive |  | 
CCN(C(C)=O)c1cccc(-c2ccnc3c(C#N)cnn23)c1 | inactive | inactive |  | 
O=S(=O)(O)O | inactive | inactive |  | 
CN1C(=O)COc2c(C(=O)NC3CN4CCC3CC4)cc(Cl)cc21 (centres undefined) | inactive | inactive |  | 
Cc1cccc(Cc2cnc[nH]2)c1C | inactive | inactive |  | 
ClCc1ccccc1 | inactive | inactive |  | 
NCC1(CC(=O)O)CCCCC1 | inactive | inactive |  | 
CCC1(C2=NCCN2)Cc2ccccc2O1 (centres undefined) | inactive | inactive |  | 
Nc1cc(Cl)ccc1O | inactive | inactive |  | 
CN(N=O)c1ccccc1 | inactive | inactive |  | 
C=CC(N)=O | inactive | inactive |  | 
CC[C@H](N)c1ccccc1 | inactive | inactive |  | 
ClCc1cccc(Cl)c1 | inactive | inactive |  | 
O=Cc1ccc(Cl)cc1Cl | inactive | inactive |  | 
CC(C)OC(=O)Cc1ccccc1 | inactive | inactive |  | 
CC(=O)C(Cl)C(=O)N(C)C (centres undefined) | inactive | inactive |  | 
CN1CSC(=S)N(C)C1 | inactive | inactive |  | 
CCCCCON=O | inactive | inactive |  | 
C[N+](C)(C)CC1CO1 (centres undefined) | inactive | inactive |  | 
NNC(=O)c1ccccc1 | inactive | inactive |  | 

SMILES | Potency [1] | Potency [2] | viability change, negative = cytotoxic [1] | activity change, negative = cytotoxicity [2]
CCCCc1c(C)nc(NCC)[nH]c1=O | inactive | inactive |  | 
O=C(Cl)C(Cl)Cl | inactive | inactive |  | 
Oc1cc(Cl)ccc1Oc1ccc(Cl)cc1Cl | 44.3 µM (active) | 62.6 µM (active) |  | 
ClC1=C(Cl)[C@]2(Cl)[C@@H]3[C@@H]4C[C@@H]([C@H]5O[C@@H]45)[C@@H]3[C@@]1(Cl)C2(Cl)Cl | 54.5 µM (active) | 61.1 µM (active) |  | 
CC(C)=CC1C(C(=O)OCc2coc(Cc3ccccc3)c2)C1(C)C (centres undefined) | inactive | inactive |  | 
CC(C)OC(=O)Nc1ccccc1 | inactive | inactive |  | 
COc1nc(NC(C)C)nc(NC(C)C)n1 | inactive | inactive |  | 
O=C(C(Cl)(Cl)Cl)C(Cl)(Cl)Cl | inactive | inactive |  | 
C(=NC1CCCCC1)=NC1CCCCC1 | inactive | inactive |  | 
O=c1c(C2CC(c3ccc(-c4ccc(Br)cc4)cc3)Cc3ccccc32)c(O)sc2ccccc12 (centres undefined) | inactive | inactive |  | 
N#C/C=C/c1ccccc1 | inactive | inactive |  | 
Cc1cccc(N=Nc2ccc(N(C)C)cc2)c1 | inactive | inactive |  | 
CNC(=O)/C=C(\C)OP(=O)(OC)OC | inactive | inactive |  | 
C[C@]12C=CC3=C4CCC(=O)C=C4CC[C@H]3[C@@H]1CC[C@@H]2O | inactive | inactive |  | 
CC(COc1ccc(Oc2ccccc2)cc1)Oc1ccccn1 (centres undefined) | inactive | inactive |  | 
CCCCCCCCCCCCCN1CC(C)OC(C)C1 (centres undefined) | inactive | inactive |  | 
CCCCN(CCCC)C(=S)[S-].CCCCN(CCCC)C(=S)[S-].[Ni+2] | inactive | inactive |  | 
O=C(O)c1ccc2[nH]cc(CCCCN3CC=C(c4ccccc4)CC3)c2c1 | inactive | inactive |  | 
CNC(=O)Oc1c(C(C)(C)C)cc(C)cc1C(C)(C)C | inactive | inactive |  | 
COc1ccc(C=O)cc1O | inactive | inactive |  | 
CCCN(CCC)c1c([N+](=O)[O-])cc(S(C)(=O)=O)cc1[N+](=O)[O-] | inactive | inactive |  | 
CCN(CC)c1ccccc1 | inactive | inactive |  | 
OCCBr | inactive | inactive |  | 
O=c1[nH]c2cc(Cl)ccc2n1C1CCNCC1 | inactive | inactive |  | 

SMILES | Potency [1] | Potency [2] | viability change, negative = cytotoxic [1] | activity change, negative = cytotoxicity [2]
FC(F)OC(F)(F)C(F)Cl (centres undefined) | inactive | inactive |  | 
CC(=O)[O][Pb]([c]1ccccc1)([c]1ccccc1)[c]1ccccc1 | 18 µM (active) | 24.3 µM (active) |  | 
CO[C@@H]1[C@H](OC(=O)NC(=O)CCl)CC[C@]2(CO2)[C@H]1[C@@]1(C)O[C@@H]1CC=C(C)C |  |  | 9.39% [at 18.9 µM] | 13.5% [at 18.9 µM]
Nc1ccccc1Cl | inactive | inactive |  | 
CN(C)CCc1c[nH]c2cccc(OP(=O)(O)O)c12 | inactive | inactive |  | 
CCOC(=O)c1ccccc1N | inactive | inactive |  | 
CCOC(=O)C1OC1(C)c1ccccc1 (centres undefined) | inactive | inactive |  | 
COc1ccc2c(c1OC)C(=O)O[C@H]2[C@@H]1c2cc3c(cc2CCN1C)OCO3 | inactive | inactive |  | 
CNC(=O)Oc1cccc2c1OC(C)(C)O2 | inactive | inactive |  | 
CC(C)c1cccc(C(C)C)c1O | inactive | inactive |  | 
CC(C)(C)C(=O)CCl | inactive | inactive |  | 
CC(=O)OCC1=C(C(=O)O)N2C(=O)[C@@H](N)[C@H]2SC1 |  |  | -1.82% [at 18.9 µM] | 1.16% [at 18.9 µM]
CC1CCC(=O)O1 (centres undefined) | inactive | inactive |  | 
CCOP(=S)(OCC)SCn1c(=O)oc2cc(Cl)ccc21 | inactive | inactive |  | 
Nc1ccc([N+](=O)[O-])cc1[N+](=O)[O-] | inactive | inactive |  | 
CCCCCCCCBr | inactive | inactive |  | 
O=C(O)CF | inactive | inactive |  | 
CN=C=S | inactive | inactive |  | 
N#Cc1cccc(C#N)c1 | inactive | inactive |  | 
CCOP(=S)(OCC)Oc1ccc(Cl)cc1Cl | inactive | inactive |  | 
CN(C)CCC#N | inactive | inactive |  | 
Cc1ccc(N)c(N)c1 | inactive | inactive |  | 
Cc1cc(C)nc(Nc2ccccc2)n1 | inactive | inactive |  | 
CN(C)[C@@H]1C(=O)C(C(N)=O)=C(O)[C@@]2(O)C(=O)C3=C(O)c4c(O)cccc4[C@@](C)(O)[C@H]3[C@H](O)[C@@H]12 | inactive | inactive |  | 

SMILES | Potency [1] | Potency [2] | viability change, negative = cytotoxic [1] | activity change, negative = cytotoxicity [2]
Nc1ccc(-c2ccc(N)c(Cl)c2)cc1Cl | inactive | inactive |  | 
CCOC(=O)CC(SP(=S)(OC)OC)C(=O)OCC (centres undefined) | inactive | inactive |  | 
CCCN(CCCl)c1c([N+](=O)[O-])cc(C(F)(F)F)cc1[N+](=O)[O-] | inactive | inactive |  | 
Cc1cnc(C2=NC(C)(C(C)C)C(=O)N2)c(C(=O)O)c1 (centres undefined) | inactive | inactive |  | 
c1ccc(Nc2ccc3ccccc3c2)cc1 | inactive | inactive |  | 
C[C@]1(O)CC[C@H]2[C@@H]3CCC4=CC(=O)CC[C@]4(C)[C@@]3(F)[C@@H](O)C[C@@]21C | inactive | inactive |  | 
O=C(NC(=O)c1c(F)cccc1F)Nc1ccc(Cl)cc1 | inactive | inactive |  | 
COC(=O)c1cc(Oc2ccc(Cl)cc2Cl)ccc1[N+](=O)[O-] | inactive | inactive |  | 
C=CC(=O)OCC(C)C | inactive | inactive |  | 
COc1ccc(/C(=C/C(=O)N2CCOCC2)c2ccc(Cl)cc2)cc1OC | inactive | inactive |  | 
O=[N+]([O-])c1cc(C(F)(F)F)c(Cl)c([N+](=O)[O-])c1Cl | inactive | inactive |  | 
CCOP(=O)(O)C(N)=O | inactive | inactive |  | 
CC(C)OC(=S)S | inactive | inactive |  | 
CC(C)CBr | inactive | inactive |  | 
CCc1cc(C)cc(CC)c1-c1c(OC(=O)C(C)(C)C)n2n(c1=O)CCOCC2 | inactive | inactive |  | 
COP(=S)(OC)Oc1ccc([N+](=O)[O-])c(C)c1 | inactive | inactive |  | 
CCN(CC)C(=S)[S-].CCN(CC)C(=S)[S-].[Zn+2] | 6.8 µM (active) | 19.2 µM (active) |  | 
CCS(=O)(=O)C(C)(C)S(=O)(=O)CC | inactive | inactive |  | 
CCCCNP(N)(N)=S | inactive | inactive |  | 
COc1cc(C=O)cc2c1[C@H](COC(N)=O)[C@]1(OC(C)=O)ON2C[C@H]2[C@@H]1N2C(C)=O | inactive | inactive |  | 
CC(C)(c1ccccc1)c1ccc(O)c(C(C)(C)c2ccccc2)c1 | 42.9 µM (active) and 54.5 µM (active) | 60.6 µM (active) and 61.1 µM (active) |  | 
